For orientation: inhibition means the relative decrease from the control value, in per cent.

“And” between values parts separate entries of the source, which are not always exact repeats. Identical values can stand only once.

Assay [1] deals with Tyrosine-protein kinase ABL1 (Homo sapiens), P00519 [T315I]. The conditions noted are these: at 1 µM.
For assay [2], the system named is Tyrosine-protein kinase ABL1 (Homo sapiens), P00519 [Y253F]. The settings on record: at 0.1 µM.
For assay [3] the test system is unchanged. The settings on record: at 1 µM.
Assay [4] deals with Tyrosine-protein kinase ABL1 (Homo sapiens) (UniProt P00519). The settings on record: at 0.1 µM.
The target is the same in assay [5]. The settings on record: at 1 µM.
The target in assay [6] is ALK tyrosine kinase receptor (Homo sapiens) (UniProt Q9UM73). The settings on record: at 0.1 µM.
Chain of ALK tyrosine kinase receptor (Homo sapiens) (Q9UM73 19-1620 limits assumed): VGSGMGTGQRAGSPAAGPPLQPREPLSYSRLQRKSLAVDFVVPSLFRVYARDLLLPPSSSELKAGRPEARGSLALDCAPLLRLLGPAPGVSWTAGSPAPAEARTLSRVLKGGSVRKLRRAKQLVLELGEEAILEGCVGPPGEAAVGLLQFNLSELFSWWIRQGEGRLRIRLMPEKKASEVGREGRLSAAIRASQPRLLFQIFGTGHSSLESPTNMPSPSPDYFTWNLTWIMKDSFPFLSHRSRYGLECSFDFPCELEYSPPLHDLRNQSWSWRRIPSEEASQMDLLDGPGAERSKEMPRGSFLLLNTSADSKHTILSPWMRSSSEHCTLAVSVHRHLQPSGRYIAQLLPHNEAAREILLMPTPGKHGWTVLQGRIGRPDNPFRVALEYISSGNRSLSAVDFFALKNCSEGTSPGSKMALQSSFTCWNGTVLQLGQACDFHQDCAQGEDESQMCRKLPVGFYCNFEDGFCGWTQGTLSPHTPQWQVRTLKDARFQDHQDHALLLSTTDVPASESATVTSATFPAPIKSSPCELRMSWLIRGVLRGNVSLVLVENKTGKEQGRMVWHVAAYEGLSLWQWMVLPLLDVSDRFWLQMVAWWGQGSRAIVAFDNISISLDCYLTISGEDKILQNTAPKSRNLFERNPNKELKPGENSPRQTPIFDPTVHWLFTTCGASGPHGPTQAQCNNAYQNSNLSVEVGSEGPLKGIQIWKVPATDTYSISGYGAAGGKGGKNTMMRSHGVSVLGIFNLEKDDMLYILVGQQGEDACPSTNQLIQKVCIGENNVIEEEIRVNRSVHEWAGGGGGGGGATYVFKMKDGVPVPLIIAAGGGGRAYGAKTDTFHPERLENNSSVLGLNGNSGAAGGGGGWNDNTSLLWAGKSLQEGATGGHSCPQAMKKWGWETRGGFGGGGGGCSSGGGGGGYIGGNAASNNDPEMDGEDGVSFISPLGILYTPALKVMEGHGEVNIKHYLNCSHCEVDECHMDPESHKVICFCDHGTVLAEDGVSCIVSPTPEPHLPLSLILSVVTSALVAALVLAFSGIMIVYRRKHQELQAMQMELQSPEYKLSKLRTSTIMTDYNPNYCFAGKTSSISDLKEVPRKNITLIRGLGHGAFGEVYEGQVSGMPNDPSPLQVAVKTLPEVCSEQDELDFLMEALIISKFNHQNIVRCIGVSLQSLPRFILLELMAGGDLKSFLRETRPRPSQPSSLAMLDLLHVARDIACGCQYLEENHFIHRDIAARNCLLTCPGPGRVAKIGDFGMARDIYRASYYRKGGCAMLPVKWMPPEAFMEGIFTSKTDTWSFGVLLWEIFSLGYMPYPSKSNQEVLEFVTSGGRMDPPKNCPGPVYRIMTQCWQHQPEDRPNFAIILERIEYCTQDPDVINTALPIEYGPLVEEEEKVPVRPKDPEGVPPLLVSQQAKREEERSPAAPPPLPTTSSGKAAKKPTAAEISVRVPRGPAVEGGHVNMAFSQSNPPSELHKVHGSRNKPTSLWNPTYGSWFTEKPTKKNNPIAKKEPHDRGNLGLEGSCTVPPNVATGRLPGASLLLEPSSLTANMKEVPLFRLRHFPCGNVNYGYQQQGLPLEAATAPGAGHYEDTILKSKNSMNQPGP
The target is the same in assay [7]. The conditions noted are these: at 1 µM.
The target in assay [8] is Tyrosine-protein kinase ABL2 (Homo sapiens) (UniProt P42684). The conditions noted are these: at 0.1 µM.
Chain of Tyrosine-protein kinase ABL2 (Homo sapiens) (P42684 whole entry): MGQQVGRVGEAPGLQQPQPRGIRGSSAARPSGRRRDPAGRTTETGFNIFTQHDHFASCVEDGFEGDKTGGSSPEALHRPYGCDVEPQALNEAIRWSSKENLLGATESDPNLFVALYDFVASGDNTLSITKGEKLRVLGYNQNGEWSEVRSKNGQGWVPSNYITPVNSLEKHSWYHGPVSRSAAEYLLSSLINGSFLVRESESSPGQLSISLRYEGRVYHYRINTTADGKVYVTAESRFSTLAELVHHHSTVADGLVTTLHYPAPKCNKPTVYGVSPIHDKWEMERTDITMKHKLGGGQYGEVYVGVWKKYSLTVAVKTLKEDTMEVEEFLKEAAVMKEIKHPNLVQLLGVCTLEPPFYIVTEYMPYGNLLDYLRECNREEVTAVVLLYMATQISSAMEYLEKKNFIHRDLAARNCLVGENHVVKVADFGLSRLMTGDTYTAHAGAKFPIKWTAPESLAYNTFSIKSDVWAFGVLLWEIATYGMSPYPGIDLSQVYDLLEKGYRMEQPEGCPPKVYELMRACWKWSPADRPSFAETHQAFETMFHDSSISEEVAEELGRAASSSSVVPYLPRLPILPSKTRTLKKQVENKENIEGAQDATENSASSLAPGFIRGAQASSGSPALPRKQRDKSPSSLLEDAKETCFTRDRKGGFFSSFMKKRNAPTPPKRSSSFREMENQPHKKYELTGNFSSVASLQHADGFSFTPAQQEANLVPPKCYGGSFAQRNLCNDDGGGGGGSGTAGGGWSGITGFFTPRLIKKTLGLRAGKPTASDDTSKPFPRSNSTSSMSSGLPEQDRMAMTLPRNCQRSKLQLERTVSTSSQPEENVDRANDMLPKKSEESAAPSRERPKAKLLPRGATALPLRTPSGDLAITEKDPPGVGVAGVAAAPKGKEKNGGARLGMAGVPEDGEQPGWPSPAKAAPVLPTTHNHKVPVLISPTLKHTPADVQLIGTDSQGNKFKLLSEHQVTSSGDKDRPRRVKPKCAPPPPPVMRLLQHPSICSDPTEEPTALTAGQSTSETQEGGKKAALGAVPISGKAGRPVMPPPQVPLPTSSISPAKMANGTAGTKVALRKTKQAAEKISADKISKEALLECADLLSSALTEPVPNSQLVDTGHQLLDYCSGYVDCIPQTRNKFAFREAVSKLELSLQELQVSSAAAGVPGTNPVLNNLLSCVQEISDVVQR
The target is the same in assay [9]. The conditions noted are these: at 1 µM.
Assay [10] deals with Tyrosine-protein kinase receptor UFO (Homo sapiens) (UniProt P30530). The settings on record: at 0.1 µM.
Chain of Tyrosine-protein kinase receptor UFO (Homo sapiens) (P30530 whole entry): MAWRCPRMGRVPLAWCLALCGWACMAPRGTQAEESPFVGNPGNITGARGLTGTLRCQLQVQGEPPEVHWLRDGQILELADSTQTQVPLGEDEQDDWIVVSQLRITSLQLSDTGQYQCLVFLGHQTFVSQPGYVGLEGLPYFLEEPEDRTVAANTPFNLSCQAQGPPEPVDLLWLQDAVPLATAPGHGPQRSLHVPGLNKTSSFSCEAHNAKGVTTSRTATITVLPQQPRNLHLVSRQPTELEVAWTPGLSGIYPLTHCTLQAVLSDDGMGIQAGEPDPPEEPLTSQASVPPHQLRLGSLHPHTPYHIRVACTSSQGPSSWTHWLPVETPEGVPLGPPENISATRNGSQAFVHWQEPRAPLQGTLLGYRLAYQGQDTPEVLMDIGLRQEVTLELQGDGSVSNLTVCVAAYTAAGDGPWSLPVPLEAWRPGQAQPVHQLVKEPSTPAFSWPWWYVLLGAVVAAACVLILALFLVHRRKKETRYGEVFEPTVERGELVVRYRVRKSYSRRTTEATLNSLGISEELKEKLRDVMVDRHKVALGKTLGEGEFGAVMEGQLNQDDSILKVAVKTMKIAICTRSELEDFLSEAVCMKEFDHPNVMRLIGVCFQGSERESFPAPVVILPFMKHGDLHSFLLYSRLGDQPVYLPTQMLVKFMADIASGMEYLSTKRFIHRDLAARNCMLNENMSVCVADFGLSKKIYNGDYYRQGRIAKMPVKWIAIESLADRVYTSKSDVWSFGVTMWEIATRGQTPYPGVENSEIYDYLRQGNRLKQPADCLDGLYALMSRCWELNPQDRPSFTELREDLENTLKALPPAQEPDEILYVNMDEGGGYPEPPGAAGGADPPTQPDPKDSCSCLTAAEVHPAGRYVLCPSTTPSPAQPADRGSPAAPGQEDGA
Assay [11] shares this target. The conditions noted are these: at 1 µM.
The target of assay [12] is Tyrosine-protein kinase Blk (Homo sapiens) (UniProt P51451). The settings on record: at 0.1 µM.
Assay [13] has the same target. The settings on record: at 1 µM.
Assay [14] deals with T1, Cytoplasmic tyrosine-protein kinase BMX (Homo sapiens) (UniProt P51813).
T1 sequence (whole entry): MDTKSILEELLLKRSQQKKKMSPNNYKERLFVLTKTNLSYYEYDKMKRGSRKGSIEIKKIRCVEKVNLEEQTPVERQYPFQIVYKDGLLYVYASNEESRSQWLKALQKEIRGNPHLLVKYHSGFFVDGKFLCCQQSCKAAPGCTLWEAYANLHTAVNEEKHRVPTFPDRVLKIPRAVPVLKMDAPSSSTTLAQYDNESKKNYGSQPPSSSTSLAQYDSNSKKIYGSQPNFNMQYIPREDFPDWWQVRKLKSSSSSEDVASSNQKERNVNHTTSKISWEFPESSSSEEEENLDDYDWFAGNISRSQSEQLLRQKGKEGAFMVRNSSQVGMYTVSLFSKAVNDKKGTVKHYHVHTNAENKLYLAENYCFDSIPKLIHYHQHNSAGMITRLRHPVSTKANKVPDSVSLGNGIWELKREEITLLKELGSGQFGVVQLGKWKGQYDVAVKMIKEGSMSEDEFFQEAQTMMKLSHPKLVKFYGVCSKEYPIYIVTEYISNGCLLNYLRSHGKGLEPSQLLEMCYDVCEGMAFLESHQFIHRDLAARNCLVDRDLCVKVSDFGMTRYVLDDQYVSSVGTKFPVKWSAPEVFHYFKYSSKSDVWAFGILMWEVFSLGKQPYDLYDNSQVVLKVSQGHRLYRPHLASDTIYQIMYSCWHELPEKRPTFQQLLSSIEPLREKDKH
The settings on record: at 0.1 µM.

The target of assay [15] is T1, Cytoplasmic tyrosine-protein kinase BMX (Homo sapiens). The settings on record: at 1 µM.
The target of assay [16] is Protein-tyrosine kinase 6 (Homo sapiens) (UniProt Q13882). The conditions noted are these: at 0.1 µM.
For assay [17] the target is unchanged. The conditions noted are these: at 1 µM.
The target in assay [18] is Tyrosine-protein kinase BTK (Homo sapiens) (UniProt Q06187). The settings on record: at 0.1 µM.
Chain of Tyrosine-protein kinase BTK (Homo sapiens) (Q06187 whole entry): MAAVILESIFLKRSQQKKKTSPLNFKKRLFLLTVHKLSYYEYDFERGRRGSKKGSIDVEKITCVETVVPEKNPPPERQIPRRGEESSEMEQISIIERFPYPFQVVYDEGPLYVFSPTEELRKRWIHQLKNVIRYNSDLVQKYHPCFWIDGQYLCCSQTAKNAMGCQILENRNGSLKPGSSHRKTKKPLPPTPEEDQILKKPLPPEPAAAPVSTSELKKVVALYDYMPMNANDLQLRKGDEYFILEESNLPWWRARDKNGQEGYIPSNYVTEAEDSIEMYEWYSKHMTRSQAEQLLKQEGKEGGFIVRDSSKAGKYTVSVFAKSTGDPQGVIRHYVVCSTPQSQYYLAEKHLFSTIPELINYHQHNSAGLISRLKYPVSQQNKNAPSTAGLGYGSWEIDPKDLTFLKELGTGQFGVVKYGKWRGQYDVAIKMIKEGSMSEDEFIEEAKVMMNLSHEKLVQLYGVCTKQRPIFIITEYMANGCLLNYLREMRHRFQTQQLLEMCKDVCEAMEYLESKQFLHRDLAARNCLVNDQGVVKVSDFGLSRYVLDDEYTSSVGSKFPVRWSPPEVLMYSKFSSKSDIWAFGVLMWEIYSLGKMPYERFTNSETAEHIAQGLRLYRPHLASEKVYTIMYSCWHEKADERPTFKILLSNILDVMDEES
Assay [19] shares this target. The settings on record: at 1 µM.
The target in assay [20] is Tyrosine-protein kinase CSK (Homo sapiens) (UniProt P41240). The settings on record: at 0.1 µM.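 Note: value given is the averaged percent inhibition of CSK kinase activity, from the GSK PKIS kinase inhibitor set screening panel.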
Chain of Tyrosine-protein kinase CSK (Homo sapiens) (P41240 2-450 limits assumed): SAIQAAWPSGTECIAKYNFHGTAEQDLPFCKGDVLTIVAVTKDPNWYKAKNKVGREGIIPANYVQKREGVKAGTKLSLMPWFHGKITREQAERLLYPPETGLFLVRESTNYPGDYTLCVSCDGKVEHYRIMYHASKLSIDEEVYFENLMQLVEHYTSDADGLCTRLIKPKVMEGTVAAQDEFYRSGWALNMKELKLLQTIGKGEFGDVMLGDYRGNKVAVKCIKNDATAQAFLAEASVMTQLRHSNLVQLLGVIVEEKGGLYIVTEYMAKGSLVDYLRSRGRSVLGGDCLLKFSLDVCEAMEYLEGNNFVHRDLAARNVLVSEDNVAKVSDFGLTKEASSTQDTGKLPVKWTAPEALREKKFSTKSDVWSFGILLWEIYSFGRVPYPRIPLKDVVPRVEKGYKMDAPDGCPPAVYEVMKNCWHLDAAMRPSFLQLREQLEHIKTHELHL

Regarding `Nc1nonc1-c1nc2cnccc2n1C1CC1`, the inhibition is 2.56% and 3.11% in assay [1]; 3.83% and 3.92% in [2]; 4.12% and 4.54% in assay [3]; 5.16% and -2.65% in [4]; 8.03% and 2.25% in assay [5]; 2.63% and -1.89% in assay [6]. Also, the inhibition in [7] is 5.84% and 0.48%; in [8], 3.44% and -2.1%; in assay [9], 5.37% and -2.96%; in assay [10], -7.63% and -3.39%; in assay [11] it was 0.16% and -1.32%; in assay [12] it was 2.66% and -2.38%. In addition, the inhibition was 4.59% and -2.3% in [13]; 6.52% and -2.61% in assay [14]; 4.75% and 2.31% in [15]; 5.31% and 2.92% in [16]; 3.69% and 2.66% in [17]; 1.67% and -4.68% in assay [18]. Also, the inhibition in assay [19] was 1.98% and -4.91%; in assay [20], 3.81% and 3.48%.
`COc1ccc2ncn(-c3cc(O[C@H](C)c4ccccc4C(F)(F)F)c(C(N)=O)s3)c2c1`: the inhibition in [1] was 0.84%; in assay [2] it was -1.93%; in assay [3] it was -0.53%; in [4], 0.27%; in assay [5], 9.42%; in assay [6] it was -0.81%. Further, the inhibition in assay [7] is 2.16%; in assay [8], 4.37%; in assay [9] it was 2.94%; in assay [10], 0.07%; in [11] it was 1.8%; in assay [12], -0.74%. Also, the inhibition in assay [13] is 2.3%; in [14], -0.1%; in assay [15], 1.93%; in assay [16] it was -0.2%; in [17] it was -0.61%; in assay [18], -0.76%. Further, the results for the inhibition in [19] and in [20] were -0.74% and -1.23%, respectively.
As for `COc1ccc(-c2nn3ncccc3c2-c2ccnc(Nc3ccc(F)c(F)c3)n2)cc1`, the inhibition in assay [1] was found to be 16.6%; in [2] it was 5.29%; in [3], 17.1%; in assay [4], 3.82%; in assay [5] it was 14.7%; in [6] it was 2.49%. The inhibition is 8.04% in assay [7]; 2.7% in assay [8]; 11.9% in assay [9]; -1.84% in [10]; -3.4% in assay [11]; 3.7% in assay [12]. For the same molecule, the inhibition in assay [13] was 7.65%; in [14] it was 6.68%; in assay [15] it was 6.9%; in assay [16], 9.68%; in assay [17], 46.2%; in [18], 0.77%. Further, the inhibition in assay [19] was 0.68%; in assay [20], 4.89%.
`Fc1ccc(Nc2nccc(-c3c(-c4ccc(C(F)(F)F)cc4)nn4ncccc34)n2)cc1F`: the inhibition in [1] was found to be 0.93%; in assay [2], 3.58%; in assay [3] it was 2.19%; in [4], 5.29%; in [5], 5.12%; in [6], 3.18%. The inhibition in assay [7] is 6.53%; in assay [8], 3.43%; in assay [9], 4.03%; in assay [10], -5.49%; in assay [11] it was -7.82%; in assay [12] it was 2.43%. In addition, the inhibition came to 2.03% in assay [13]; 0.77% in assay [14]; 5.09% in assay [15]; 3.39% in [16]; 0.92% in [17]; 1.62% in assay [18]. Further, the inhibition was determined as 0.94% in assay [19] and 1.84% in assay [20].
For the molecule `CS(=O)(=O)CCNCc1ccoc1-c1ccc2ncnc(Nc3ccc(OCc4ccccc4)cc3)c2c1`, the inhibition was 0.75% in assay [1]; 0.71% in assay [2]; -0.62% in [3]; 2.05% in [4]; 0.92% in [5]; -0.16% in assay [6]. For the same molecule, the inhibition in assay [7] is 1.21%; in assay [8] it was 1.41%; in assay [9], 3.46%; in assay [10], -0.99%; in assay [11] it was 1.55%; in assay [12] it was 0.99%. Moreover, the inhibition in [13] is 7.84%; in assay [14] it was 1.55%; in assay [15], 3.4%; in [16], 1.71%; in assay [17], 8.3%; in assay [18], 0.01%. The inhibition stood at 0.8% in [19] and 2.96% in [20].
With `FC(F)(F)CNc1nccc(-c2cnn3ncccc23)n1`, the inhibition stood at 0.38% in assay [1]; 0.37% in assay [2]; 2.04% in [3]; 1.87% in assay [4]; 4% in [5]; 2.79% in [6]. The inhibition in [7] was 3.31%; in assay [8] it was 0.3%; in assay [9] it was 3.29%; in [10], -3.79%; in assay [11], -3.11%; in assay [12], 1.37%. For the same molecule, the inhibition is 2.35% in assay [13]; 4.12% in assay [14]; 2.03% in [15]; -1.25% in assay [16]; 3.34% in [17]; 0.18% in assay [18]. The values for the inhibition in assay [19] and in [20] were 0.42% and 2.81%, respectively.

The record behind these values is ChEMBL document CHEMBL1961873, “Compounds: GSK PKIS; Assays: Nanosyn kinase panel” (2012).
